Source: the supplement of paper PMC8728848
Only a selection was taken, and the strongest signals are over-represented in it overall.

Experiments:
Test in all cases: glycan array binding signal (z-score within array); higher = stronger binding
Settings in all cases: glycan notation: IUPAC condensed, linker removed
GalNAc(b1-3)GlcNAc = target: GalNAc(b1-3)GlcNAc
Procedure, shortened: (§1)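 From the Consortium for Functional Glycomics database, 3228 arrays were curated, keeping only those whose protein sequence was available. Binding is given as a within-array Z-score averaged across arrays sharing a protein sequence and across linkers. Negative Z-scores can be read as non-binding.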

Glc(a1-4)Glc = target: Glc(a1-4)Glc
Procedure, shortened: as §1

GlcA(b1-3)Gal = target: GlcA(b1-3)Gal
Procedure, shortened: as §1

[1] = target: GlcNAc(b1-2)Man(a1-3)[GlcNAc(b1-4)][GlcNAc(b1-2)Man(a1-6)]Man(b1-4)GlcNAc(b1-4)[Fuc(a1-6)]GlcNAc
Procedure, shortened: as §1

[2] = target: GlcNAc(b1-2)[GlcNAc(b1-4)]Man(a1-3)[GlcNAc(b1-4)][GlcNAc(b1-2)[GlcNAc(b1-6)]Man(a1-6)]Man(b1-4)GlcNAc(b1-4)GlcNAc
Procedure, shortened: as §1

[3] = target: GlcNAc(b1-3)Gal(b1-4)GlcNAc(b1-3)Gal(b1-4)GlcNAc(b1-3)Gal(b1-4)GlcNAc(b1-2)[GlcNAc(b1-3)Gal(b1-4)GlcNAc(b1-3)Gal(b1-4)GlcNAc(b1-3)Gal(b1-4)GlcNAc(b1-6)]Man(a1-6)[GlcNAc(b1-3)Gal(b1-4)GlcNAc(b1-3)Gal(b1-4)GlcNAc(b1-3)Gal(b1-4)GlcNAc(b1-2)Man(a1-3)]Man(b1-4)GlcNAc(b1-4)[Fuc(a1-6)]GlcNAc
Procedure, shortened: as §1

[4] = target: GlcNAc(b1-3)Gal(b1-4)GlcNAc(b1-3)[GlcNAc(b1-3)Gal(b1-4)GlcNAc(b1-3)]GalNAc
Procedure, shortened: as §1

[5] = target: GlcNAc(b1-3)Gal(b1-4)GlcNAc(b1-6)[Gal(b1-3)]GalNAc
Procedure, shortened: as §1

GlcNAc(b1-3)Man = target: GlcNAc(b1-3)Man
Procedure, shortened: as §1

[6] = target: GlcNAc(b1-4)GlcNAc(b1-4)GlcNAc
Procedure, shortened: as §1

Kdn(a2-6)Gal(b1-4)GlcNAc = target: Kdn(a2-6)Gal(b1-4)GlcNAc
Procedure, shortened: as §1

[7] = target: Neu5Ac(a2-3)Gal(b1-3)GlcNAc(b1-3)Gal(b1-3)GlcNAc
Procedure, shortened: as §1

[8] = target: Neu5Ac(a2-3)Gal(b1-3)GlcNAc(b1-3)Gal(b1-4)GlcNAc
Procedure, shortened: as §1

[9] = target: Neu5Ac(a2-3)Gal(b1-3)[Fuc(a1-4)]GlcNAc(b1-3)Gal(b1-4)[Fuc(a1-3)]GlcNAc
Procedure, shortened: as §1

[10] = target: Neu5Ac(a2-3)Gal(b1-4)GlcNAc(b1-2)[Neu5Ac(a2-3)Gal(b1-4)GlcNAc(b1-6)]Man(a1-6)[Neu5Ac(a2-3)Gal(b1-4)GlcNAc(b1-2)Man(a1-3)]Man(b1-4)GlcNAc(b1-4)GlcNAc
Procedure, shortened: as §1

[11] = target: Neu5Ac(a2-3)Gal(b1-4)GlcNAc(b1-2)[Neu5Ac(a2-3)Gal(b1-4)GlcNAc(b1-6)]Man(a1-6)[Neu5Ac(a2-3)Gal(b1-4)GlcNAc(b1-2)Man(a1-3)][GlcNAc(b1-4)]Man(b1-4)GlcNAc(b1-4)GlcNAc
Procedure, shortened: as §1

[12] = target: Neu5Ac(a2-3)Gal(b1-4)GlcNAc(b1-3)Gal(b1-4)GlcNAc(b1-3)Gal(b1-4)GlcNAc
Procedure, shortened: as §1

[13] = target: Neu5Ac(a2-3)Gal(b1-4)GlcNAc(b1-6)GalNAc
Procedure, shortened: as §1

[14] = target: Neu5Ac(a2-3)Gal(b1-4)GlcNAc(b1-6)[Gal(b1-3)]GalNAc
Procedure, shortened: as §1

[15] = target: Neu5Ac(a2-6)Gal(b1-4)GlcNAc(b1-2)Man(a1-3)[Neu5Ac(a2-6)Gal(b1-4)GlcNAc(b1-2)Man(a1-6)]Man(b1-4)GlcNAc(b1-4)GlcNAc
Procedure, shortened: as §1

[16] = target: Neu5Ac(a2-6)Gal(b1-4)GlcNAc(b1-2)Man(a1-6)[Gal(b1-4)GlcNAc(b1-2)Man(a1-3)]Man(b1-4)GlcNAc(b1-4)GlcNAc
Procedure, shortened: as §1

[17] = target: Neu5Ac(a2-6)Gal(b1-4)GlcNAc(b1-3)Gal(b1-4)GlcNAc(b1-3)Gal(b1-4)GlcNAc(b1-2)Man(a1-3)[Neu5Ac(a2-6)Gal(b1-4)GlcNAc(b1-3)Gal(b1-4)GlcNAc(b1-3)Gal(b1-4)GlcNAc(b1-2)Man(a1-6)]GalNAc
Procedure, shortened: as §1

[18] = target: Neu5Ac(a2-6)Gal(b1-4)GlcNAc(b1-6)[Gal(b1-3)GlcNAc(b1-3)]Gal(b1-4)Glc
Procedure, shortened: as §1

[19] = target: Neu5Ac(a2-6)GalNAc(b1-4)GlcNAc6S
Procedure, shortened: as §1

[20] = target: Neu5Ac(a2-8)Neu5Ac(a2-3)Gal(b1-3)GalNAc(b1-4)[Neu5Ac(a2-3)]Gal(b1-4)Glc
Procedure, shortened: as §1

[21] = target: Neu5Ac(a2-8)Neu5Ac(a2-8)Neu5Ac(a2-3)[GalNAc(b1-4)]Gal(b1-4)Glc
Procedure, shortened: as §1

[22] = target: Neu5Ac9Ac(a2-6)Gal(b1-4)GlcNAc
Procedure, shortened: as §1

[23] = target: Neu5Gc(a2-6)Gal(b1-4)GlcNAc
Procedure, shortened: as §1

[24] = target: Neu5Gc(a2-8)Neu5Gc(a2-3)Gal(b1-4)GlcNAc(b1-3)Gal(b1-4)GlcNAc
Procedure, shortened: as §1

B1: Gal 4 (Mus musculus), P56470 (protein)
chain: MAYVPAPGYQPTYNPTLPYYQPIPGGLNVGMSVYIQGVASEHMKRFFVNFVVGQDPGSDVAFHFNPRFDGWDKVVFNTLQGGKWGSEERKRSMPFKKGAAFELVFIVLAEHYKVVVNGNPFYEYGHRLPLQMVTHLQVDGDLQLQSINFIGGQPLRPQGPPMMPPYPGPGHCHQQLNSLPTMEGPPTFNPPVPYFGRLQGGLTARRTIIIKGYVPPTGKSFAINFKVGSSGDIALHINPRMGNGTVVRNSLLNGSWGSEEKKITHNPFGPGQFFDLSIRCGLDRFKVYANGQHLFDFAHRLSAFQRVDTLEIQGDVTLSYVQI
glycan array binding signal (z-score) (GalNAc(b1-3)GlcNAc): -0.272
glycan array binding signal (z-score) (Glc(a1-4)Glc): -0.244
glycan array binding signal (z-score) (GlcA(b1-3)Gal): -0.24
glycan array binding signal (z-score) [1]: -0.278
glycan array binding signal (z-score) [2]: -0.23
glycan array binding signal (z-score) [3]: -0.244
glycan array binding signal (z-score) [4]: -0.255
glycan array binding signal (z-score) [5]: -0.174
glycan array binding signal (z-score) (GlcNAc(b1-3)Man): -0.218
glycan array binding signal (z-score) [6]: -0.23
glycan array binding signal (z-score) (Kdn(a2-6)Gal(b1-4)GlcNAc): -0.242
glycan array binding signal (z-score) [7]: 0.107
glycan array binding signal (z-score) [8]: -0.205
glycan array binding signal (z-score) [9]: -0.234
glycan array binding signal (z-score) [10]: -0.196
glycan array binding signal (z-score) [11]: -0.338
glycan array binding signal (z-score) [12]: -0.231
glycan array binding signal (z-score) [13]: -0.314
glycan array binding signal (z-score) [14]: -0.228
glycan array binding signal (z-score) [15]: -0.226
glycan array binding signal (z-score) [16]: -0.196
glycan array binding signal (z-score) [17]: -0.294
glycan array binding signal (z-score) [18]: -0.295
glycan array binding signal (z-score) [19]: -0.293
glycan array binding signal (z-score) [20]: -0.247
glycan array binding signal (z-score) [21]: -0.227
glycan array binding signal (z-score) [22]: -0.232
glycan array binding signal (z-score) [23]: -0.231
glycan array binding signal (z-score) [24]: -0.309
